# Measurements reported in the supplement of paper PMC12819154, “High-throughput peptide-centric local stability assay extends protein–ligand identification to membrane proteins, tissues and bacteria” (Nature Structural & Molecular Biology, 2025).
# Compound: CN[C@@H]1C[C@H]2O[C@@](C)([C@@H]1OC)n1c3ccccc3c3c4c(c5c6ccccc6n2c5c31)C(=O)NC4 [staurosporine]
# Experiment: log2 fold change of tryptic peptide abundance, ligand vs vehicle (limited proteolysis) (log2 ratio); higher = more trypsin-susceptible (destabilized)
# Conditions: ligand concentration: 20 uM; sample: mouse liver crude lysate; replicate design: treated separately
# Chain of UniProt Q8R0Y8 (Q8R0Y8 whole entry): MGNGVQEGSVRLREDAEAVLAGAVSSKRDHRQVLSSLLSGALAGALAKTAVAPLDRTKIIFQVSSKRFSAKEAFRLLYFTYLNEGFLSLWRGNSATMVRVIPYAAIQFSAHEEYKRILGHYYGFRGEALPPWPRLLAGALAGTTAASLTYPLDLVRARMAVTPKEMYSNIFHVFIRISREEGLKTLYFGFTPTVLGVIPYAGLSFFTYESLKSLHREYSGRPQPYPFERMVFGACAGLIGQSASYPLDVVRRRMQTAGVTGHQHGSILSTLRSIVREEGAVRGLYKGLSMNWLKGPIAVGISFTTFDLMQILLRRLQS
# Chain of UniProt Q9WVD5 (Q9WVD5 whole entry): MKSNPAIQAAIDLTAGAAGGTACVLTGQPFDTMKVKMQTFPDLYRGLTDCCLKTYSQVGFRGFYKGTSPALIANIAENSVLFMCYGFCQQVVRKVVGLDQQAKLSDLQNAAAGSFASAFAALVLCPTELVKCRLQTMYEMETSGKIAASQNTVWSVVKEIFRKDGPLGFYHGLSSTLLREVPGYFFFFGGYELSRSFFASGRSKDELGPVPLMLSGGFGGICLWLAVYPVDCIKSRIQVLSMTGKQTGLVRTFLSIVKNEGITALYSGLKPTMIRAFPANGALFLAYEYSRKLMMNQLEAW
# Chain of UniProt Q9D8V0 (Q9D8V0 whole entry): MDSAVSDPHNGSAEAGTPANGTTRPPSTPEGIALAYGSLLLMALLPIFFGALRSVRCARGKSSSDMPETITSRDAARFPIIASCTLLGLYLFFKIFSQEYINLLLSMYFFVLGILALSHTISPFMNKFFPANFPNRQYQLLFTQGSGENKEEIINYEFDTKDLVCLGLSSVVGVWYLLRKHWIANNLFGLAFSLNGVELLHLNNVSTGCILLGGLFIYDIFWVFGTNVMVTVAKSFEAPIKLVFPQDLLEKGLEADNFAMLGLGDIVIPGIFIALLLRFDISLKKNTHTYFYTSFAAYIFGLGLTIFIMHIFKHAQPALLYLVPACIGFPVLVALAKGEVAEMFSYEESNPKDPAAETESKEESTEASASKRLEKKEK
# Chain of UniProt Q91YX5 (Q91YX5 whole entry): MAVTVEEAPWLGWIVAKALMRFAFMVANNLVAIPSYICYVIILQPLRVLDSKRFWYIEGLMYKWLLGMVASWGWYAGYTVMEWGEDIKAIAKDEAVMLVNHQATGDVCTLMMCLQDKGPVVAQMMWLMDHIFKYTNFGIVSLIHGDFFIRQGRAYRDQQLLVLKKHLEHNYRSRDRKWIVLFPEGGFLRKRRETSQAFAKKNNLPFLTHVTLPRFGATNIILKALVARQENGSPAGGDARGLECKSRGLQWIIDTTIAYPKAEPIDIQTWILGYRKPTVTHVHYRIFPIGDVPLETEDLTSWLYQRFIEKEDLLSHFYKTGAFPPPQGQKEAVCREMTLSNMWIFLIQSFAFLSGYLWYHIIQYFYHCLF
# Chain of UniProt Q9DCQ2 (Q9DCQ2 whole entry): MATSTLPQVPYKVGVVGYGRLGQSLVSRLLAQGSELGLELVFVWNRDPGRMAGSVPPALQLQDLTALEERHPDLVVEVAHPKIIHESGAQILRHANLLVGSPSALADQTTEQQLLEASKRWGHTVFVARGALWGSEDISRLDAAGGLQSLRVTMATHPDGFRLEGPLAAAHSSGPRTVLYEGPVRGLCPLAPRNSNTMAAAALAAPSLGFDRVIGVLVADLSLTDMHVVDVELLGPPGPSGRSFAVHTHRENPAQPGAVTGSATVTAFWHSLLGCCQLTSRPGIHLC
# Chain of UniProt P98154 (P98154 whole entry): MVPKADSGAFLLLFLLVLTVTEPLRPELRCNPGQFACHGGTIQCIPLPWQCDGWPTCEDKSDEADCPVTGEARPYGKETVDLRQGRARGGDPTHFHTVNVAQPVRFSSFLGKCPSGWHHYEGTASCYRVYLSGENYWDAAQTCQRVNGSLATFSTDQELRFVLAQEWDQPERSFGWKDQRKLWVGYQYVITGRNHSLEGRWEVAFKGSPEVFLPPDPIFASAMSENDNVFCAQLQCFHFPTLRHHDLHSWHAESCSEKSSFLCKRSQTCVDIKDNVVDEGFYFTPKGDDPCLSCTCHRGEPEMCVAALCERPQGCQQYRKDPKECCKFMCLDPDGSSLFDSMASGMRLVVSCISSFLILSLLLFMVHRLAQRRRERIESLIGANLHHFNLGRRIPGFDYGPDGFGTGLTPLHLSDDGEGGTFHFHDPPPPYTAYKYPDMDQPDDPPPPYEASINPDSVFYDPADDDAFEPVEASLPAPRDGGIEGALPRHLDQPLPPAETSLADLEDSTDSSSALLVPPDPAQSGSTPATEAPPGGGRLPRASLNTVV
# Chain of UniProt Q8VDM4 (Q8VDM4 whole entry): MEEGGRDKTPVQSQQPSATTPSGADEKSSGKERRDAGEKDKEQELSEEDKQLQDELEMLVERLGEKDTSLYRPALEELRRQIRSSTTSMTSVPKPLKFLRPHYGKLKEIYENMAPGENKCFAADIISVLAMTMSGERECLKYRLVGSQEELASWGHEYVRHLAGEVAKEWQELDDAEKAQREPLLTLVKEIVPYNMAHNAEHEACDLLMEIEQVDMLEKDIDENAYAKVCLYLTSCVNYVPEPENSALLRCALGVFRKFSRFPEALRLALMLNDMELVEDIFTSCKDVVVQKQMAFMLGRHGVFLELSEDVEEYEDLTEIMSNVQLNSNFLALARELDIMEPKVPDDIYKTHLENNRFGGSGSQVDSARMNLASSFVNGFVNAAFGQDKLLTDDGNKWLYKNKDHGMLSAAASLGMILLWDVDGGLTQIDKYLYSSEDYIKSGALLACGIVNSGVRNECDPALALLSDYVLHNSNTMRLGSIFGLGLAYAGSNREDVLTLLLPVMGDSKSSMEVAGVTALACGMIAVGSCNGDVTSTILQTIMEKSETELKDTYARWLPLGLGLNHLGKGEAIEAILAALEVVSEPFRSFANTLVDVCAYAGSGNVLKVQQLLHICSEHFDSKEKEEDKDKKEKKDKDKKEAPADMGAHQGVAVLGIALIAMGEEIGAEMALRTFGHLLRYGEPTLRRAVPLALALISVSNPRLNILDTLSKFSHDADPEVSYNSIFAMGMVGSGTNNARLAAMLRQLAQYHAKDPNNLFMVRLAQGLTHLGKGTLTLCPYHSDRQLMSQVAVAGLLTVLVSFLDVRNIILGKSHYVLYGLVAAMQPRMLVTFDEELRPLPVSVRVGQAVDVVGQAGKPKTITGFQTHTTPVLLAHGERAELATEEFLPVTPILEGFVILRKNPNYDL
# Chain of UniProt P18653 (P18653 whole entry): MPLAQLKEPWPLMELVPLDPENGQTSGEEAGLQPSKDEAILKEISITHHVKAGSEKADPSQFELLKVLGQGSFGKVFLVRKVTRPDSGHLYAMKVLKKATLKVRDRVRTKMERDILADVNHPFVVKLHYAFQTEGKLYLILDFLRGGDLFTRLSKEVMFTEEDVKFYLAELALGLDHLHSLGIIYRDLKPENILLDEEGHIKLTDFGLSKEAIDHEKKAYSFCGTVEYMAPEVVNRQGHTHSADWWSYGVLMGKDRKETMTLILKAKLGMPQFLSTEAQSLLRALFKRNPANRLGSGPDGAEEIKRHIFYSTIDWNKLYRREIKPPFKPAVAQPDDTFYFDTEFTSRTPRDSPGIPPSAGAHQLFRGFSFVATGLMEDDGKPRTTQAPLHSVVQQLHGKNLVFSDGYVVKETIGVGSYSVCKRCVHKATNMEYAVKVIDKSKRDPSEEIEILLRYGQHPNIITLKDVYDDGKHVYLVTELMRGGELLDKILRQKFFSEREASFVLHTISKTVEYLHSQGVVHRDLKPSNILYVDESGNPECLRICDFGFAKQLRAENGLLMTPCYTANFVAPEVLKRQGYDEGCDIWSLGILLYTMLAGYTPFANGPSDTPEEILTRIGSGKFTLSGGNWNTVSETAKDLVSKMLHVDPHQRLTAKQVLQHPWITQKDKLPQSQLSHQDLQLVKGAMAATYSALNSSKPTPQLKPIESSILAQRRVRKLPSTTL
# Chain of UniProt P48962 (P48962 whole entry): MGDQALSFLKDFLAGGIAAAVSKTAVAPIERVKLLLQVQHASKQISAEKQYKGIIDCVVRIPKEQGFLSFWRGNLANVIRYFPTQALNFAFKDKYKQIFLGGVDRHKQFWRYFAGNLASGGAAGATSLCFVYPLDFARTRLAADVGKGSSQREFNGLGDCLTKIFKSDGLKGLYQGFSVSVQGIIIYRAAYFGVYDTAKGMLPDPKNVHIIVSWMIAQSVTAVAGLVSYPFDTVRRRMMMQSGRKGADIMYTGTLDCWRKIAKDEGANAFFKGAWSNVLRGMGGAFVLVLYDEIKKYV
# Chain of UniProt P14246 (P14246 whole entry): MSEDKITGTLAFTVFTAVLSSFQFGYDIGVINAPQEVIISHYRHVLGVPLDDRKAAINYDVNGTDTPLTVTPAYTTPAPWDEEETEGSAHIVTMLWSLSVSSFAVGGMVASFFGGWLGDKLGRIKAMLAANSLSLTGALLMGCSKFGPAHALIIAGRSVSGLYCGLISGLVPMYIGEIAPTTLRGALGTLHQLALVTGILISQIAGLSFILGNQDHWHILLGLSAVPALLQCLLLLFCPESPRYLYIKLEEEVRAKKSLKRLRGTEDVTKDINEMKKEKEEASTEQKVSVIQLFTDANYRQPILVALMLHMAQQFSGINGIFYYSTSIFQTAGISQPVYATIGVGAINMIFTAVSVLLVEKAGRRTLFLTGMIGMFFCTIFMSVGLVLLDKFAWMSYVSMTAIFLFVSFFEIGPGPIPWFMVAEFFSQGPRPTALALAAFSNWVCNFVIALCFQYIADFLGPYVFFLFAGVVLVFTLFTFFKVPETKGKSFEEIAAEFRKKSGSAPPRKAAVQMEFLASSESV
# Chain of UniProt Q00623 (Q00623 whole entry): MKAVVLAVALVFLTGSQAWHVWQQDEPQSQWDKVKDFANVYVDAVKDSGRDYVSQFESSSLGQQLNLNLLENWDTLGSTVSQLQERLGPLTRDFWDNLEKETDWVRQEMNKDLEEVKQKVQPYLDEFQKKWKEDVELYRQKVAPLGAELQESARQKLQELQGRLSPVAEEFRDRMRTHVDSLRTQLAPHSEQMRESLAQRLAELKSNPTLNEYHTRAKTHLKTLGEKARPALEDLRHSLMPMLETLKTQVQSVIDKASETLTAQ
row,Target,log2 fold change
1,"UniProt Q9WVD5 (peptide sequence: TYSQVGFR, peptide start residue: 54)",-1.35
2,"UniProt Q61036 (peptide sequence: ELLQHPFLK, peptide start residue: 493)",-2.37
3,"UniProt Q6PGL7 (peptide sequence: RPTSFADELAAR, peptide start residue: 281)",-0.483
4,"UniProt Q9DCW4 (peptide sequence: VDLLFLGK, peptide start residue: 117)",0.27
5,"UniProt Q9EQC1 (peptide sequence: DFYYQGLR, peptide start residue: 204)",-0.862
6,"UniProt Q5M8N4 (peptide sequence: LGLGGPIGSGR, peptide start residue: 177)",-0.493
7,"UniProt Q00623 (peptide sequence: TQLAPHSEQMR, peptide start residue: 184)",0.455
8,"UniProt P19253 (peptide sequence: LAHEVGWK, peptide start residue: 141)",0.254
9,"UniProt Q9CQE1 (peptide sequence: HWSHEDPR, peptide start residue: 211)",-0.522
10,"UniProt Q76M72 (peptide sequence: WLIVTNKPQK, peptide start residue: 285)",-2.63
11,"UniProt Q8R0Y8 (peptide sequence: MQTAGVTGHQHGSILSTLR, peptide start residue: 254)",0.401
12,"UniProt Q99JT2 (peptide sequence: LADFGVAGQLTDTQIKR, peptide start residue: 156)",-0.843
13,"UniProt P47811 (peptide sequence: NYIQSLAQMPK, peptide start residue: 257)",0.32
14,"UniProt P24549 (peptide sequence: SVDDVIKR, peptide start residue: 413)",-0.205
15,"UniProt Q7TT50 (peptide sequence: FQFPSHVTDVSEEAK, peptide start residue: 300)",-1.06
16,"UniProt Q03963 (peptide sequence: DLKPGNIFLVDER, peptide start residue: 376)",-1.55
17,"UniProt Q8VDM4 (peptide sequence: SETELKDTYAR, peptide start residue: 546)",-1.29
18,"UniProt P98154 (peptide sequence: GGDPTHFHTVNVAQPVR, peptide start residue: 89)",-1.16
19,"UniProt Q9DBG5 (peptide sequence: VGQMVISGVDR, peptide start residue: 185)",0.534

row,Target,log2 fold change
1,"UniProt Q9D8V0 (peptide sequence: SSSDMPETITSR, peptide start residue: 62)",-1.22
2,"UniProt P18654 (peptide sequence: GAMAATYSALNR, peptide start residue: 701)",0.612
3,"UniProt Q8C0K5 (peptide sequence: GEHTYSGIIHAFK, peptide start residue: 164)",0.837
4,"UniProt P14246 (peptide sequence: HVLGVPLDDR, peptide start residue: 44)",0.702
5,"UniProt Q62120 (peptide sequence: VLPQDKEYYK, peptide start residue: 1000)",-1.02
6,"UniProt P18653 (peptide sequence: ADPSQFELLK, peptide start residue: 57)",-1.44
7,"UniProt Q9D6M3 (peptide sequence: LAANDFFR, peptide start residue: 84)",0.616
8,"UniProt P48962 (peptide sequence: MMMQSGRK, peptide start residue: 238)",0.293
9,"UniProt Q64133 (peptide sequence: ELGIETYK, peptide start residue: 83)",-0.486
10,"UniProt P09103 (peptide sequence: EADDIVNWLKK, peptide start residue: 123)",0.314
11,"UniProt Q68FL6 (peptide sequence: GIGVFGDMAK, peptide start residue: 601)",0.564
12,"UniProt Q91YX5 (peptide sequence: DQQLLVLKK, peptide start residue: 157)",0.642
13,"UniProt Q9DCQ2 (peptide sequence: VTMATHPDGFRLEGPLAAAHSSGPR, peptide start residue: 152)",-0.804
14,"UniProt Q9WVJ2 (peptide sequence: GSIDEVDKR, peptide start residue: 322)",-0.456
15,"UniProt Q2TBE6 (peptide sequence: RFEAEPLPENTNR, peptide start residue: 276)",-2.23
16,"UniProt P11798 (peptide sequence: DLKPENLLLASK, peptide start residue: 136)",-3.02
17,"UniProt Q9WU19 (peptide sequence: LAMALSGCQNVK, peptide start residue: 342)",0.411
18,"UniProt Q2NL51 (peptide sequence: LCDFGSAK, peptide start residue: 198)",-4.01
